Lmaj promast: Leishmania major promastigote growth inhibition | inhibition, % at 10 µM | actives 9% (n = 200,000) | AID 1063 | Leishmania major promastigotes, resazurin fluorescence viability; in the data active = inhibition above about 50%;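 note: promastigotes grown with compound for 44 hours at 28 °C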
Insulin prom inh: TRM-6 insulin promoter activity inhibition. inhibition, % at 2 µM. TRM-6 cells (human fetal islet line), insulin promoter-eGFP reporter, imaging; reporter expression induced with tamoxifen. actives 0.9% (n = 130,000);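 active = inhibition above the mean plus 3 SD, with well images judged a real hit on visual review, cut at about 60% in these data, passing the limit was not always enough; inconclusive = inhibition over the cutoff but images rejected on review; inactive = inhibition not above the cutoff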
Ins promoter up: MIN6 insulin promoter up-regulation; MIN6 insulin promoter-GFP reporter, high-content imaging; stronger effect = higher value; AID 1625; z-score at 5 µM; actives 0.3% (n = 190,000);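 active = z-score above 3 at 5 µM with at least 500 cells counted in the well; inconclusive = wells under 500 cells, flagged as cytotoxic or low count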
Autophagy HCS: modulators of autophagy | actives 0.98% (n = 190,000) | MEF GFP-LC3 puncta imaging; test concentration mostly 10 µM | AID 463193 | calls only at 10 µM (by protocol);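 active = percentage of spot-positive cells more than 3 SD above its plate mean, without a fluorescence outlier flag or 80% toxicity; inconclusive = no clear call, values can overlap the other calls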;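 note: spot-positive cell cutoff set from DMSO-treated cells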
HCT116 PTEN-null: PTEN-deleted cell growth suppression; viability, % at 10 µM; HCT116 PTEN-null viability, CellTiter-Glo, 60 h; stronger effect = lower value; actives 1.2% (n = 140,000); AID 827;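 active = viability at or below a set limit, 4 SD under the median of all tested compounds, cut at about 3.7% in these data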;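 note: PTEN knockout HCT116 line with beta catenin targeted HCT116 as companion control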
HCT116 bCat-KO: beta-catenin-lacking colon tumor cell growth suppression; viability, % at 10 µM; HCT116 beta-catenin knockout viability, CellTiter-Glo, 60 h; stronger effect = lower value; actives 1.5% (n = 140,000);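 active = viability at or under a set limit, the compound median less 4 SD, cut at about 6% in these data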;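 note: 0% = Hyamine 1622 control at 20 µM and 100% = untreated cell control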
The depositor's hits bear a star; i = inactive; ? = inconclusive; / = no result given; + = active, no number. In the library only some 9.6% were active in any assay of this set; here they are far more common.

SMILES	Lmaj promast	Insulin prom inh	Ins promoter up	Autophagy HCS	HCT116 PTEN-null	HCT116 bCat-KO
CN1C(N)=NC(=O)/C1=C/c1ccc(F)cc1	/	/	0.96	/	/	/
Cc1ccc(C2(c3noc(CN(C)CC4CCCCO4)n3)CCCC2)cc1 (centres undefined)	-6.7	/	-0.36	i	/	/
CCCOC(=O)C1[C@H]2C(=O)N(Cc3ccco3)C[C@]23C=C[C@H]1O3 (some centres undefined)	0.5	/	0.2	i	87.6	85.6
CCN=C1NN=C(c2cc(C)n(Cc3ccco3)c2C)CS1	2.7	0.0	-0.38	i	82.8	76.4
O=C(c1cnn(-c2ccccc2)c1-n1cccc1)N1CCN(C2CCCCC2)CC1	75.0*	/	0.62	i	/	/
Cc1cc2nc(SCC(=O)N(C)C)c3c(c2cc1C)CCCC3	92.6*	-9.3	-0.6	i	69.0	72.8
CC(C)Oc1ccc(CCN=C(N)N=C(N)N)cc1Cl	81.4*	-20.0	0.56	i	/	/
OC(COc1ccc2cc(Br)ccc2c1)CN1CCOCC1 (centres undefined)	59.8*	-25.0	/	i	91.8	83.5
Cc1ccc(-c2cc3c(n2-c2ccc(C(=O)O)cc2)CCCC3=O)cc1	-5.6	61.9	0.43	i	90.2	98.2
N#CCCN1CCN(Cc2cc(-c3ccccc3)ccc2O)CC1	91.0*	/	0.76	i	87.3	83.6
N#C/C(=C\c1cccs1)C(=O)NCC1CCCO1 (centres undefined)	-5.4	0.0	/	i	101.0	95.2
CC1CCN(S(=O)(=O)c2ccc3c(c2)C(=NO)c2cc(S(=O)(=O)N4CCC(C)CC4)ccc2-3)CC1	16.2	-4.7	?	+	1.2*	0.8*
CCc1ccc(NC(=O)N(Cc2ccco2)C(C)c2cccs2)cc1 (centres undefined)	69.7*	14.3	-1.01	i	76.2	87.3
COCC(C)NC(=O)/C(=C/c1ccccc1)c1ccccc1 (centres undefined)	5.8	/	-0.64	i	/	/
CCC(=O)Nc1nc2ccccc2n1Cc1ccc(C)cc1	98.7*	-38.9	-0.43	i	21.5	20.9
O=C(NCCN1CCOCC1)C1CCN(c2ncnc3c2sc2cccc(F)c23)CC1	-2.6	/	-0.8	i	91.6	80.9
O=C(Nc1nc2c(F)cc(F)cc2s1)c1ccccn1	97.6*	-8.3	?	i	/	/
CCCn1nnc(NC(=O)c2ccc(-c3cccc(Cl)c3)o2)n1	76.8*	-10.8	-0.03	i	99.6	99.2
CC[n+]1c(/C=C2/C=C(C)CC(C)C2)sc2ccccc21 (centres undefined)	100.3*	21.4	?	i	/	/
O=C1CN(C(=O)c2cc3ccccc3oc2=O)C(c2ccc(F)cc2)c2cc(F)ccc2N1 (centres undefined)	16.4	-4.8	0.85	i	87.7	83.1
Cc1nc(NCCc2ccccc2)c2oc3ccccc3c2n1	90.0*	68.8*	-2.37	i	60.9	58.9
C=CC(C)N1C(=O)S/C(=C\c2ccc(N3CCOCC3)cc2C)C1=O (centres undefined)	25.2	40.7	-0.03	i	78.3	76.0
CC1CCCN(Cc2cccc(Oc3ccccc3)c2)C1 (centres undefined)	99.8*	10.8	-0.83	i	79.6	77.3
O=C(NCC1CCCO1)C(c1cccnc1)N(C(=O)Cc1cccs1)c1ccccc1 (centres undefined)	-3.7	7.3	/	i	86.2	104.9
CCOc1ccccc1N1CCN(Cc2cccc(OC)c2O)CC1	18.0	-20.0	-1.31	i	81.3	74.2
SMILES	Lmaj promast	Insulin prom inh	Ins promoter up	Autophagy HCS	HCT116 PTEN-null	HCT116 bCat-KO
Cn1c(NC(=O)C[n+]2cc(-c3ccc(Cl)c(Cl)c3)n3c2CCC3)cc(=O)n(C)c1=O	87.7*	-17.2	-0.11	i	85.0	87.1
O=C(N/C=N/O)C1=NOC(CNc2ncc(C(F)(F)F)cc2Cl)C1 (centres undefined)	98.9*	18.8	/	i	96.2	99.3
O=C(CN(C(=O)CSc1nnc(COc2ccccc2)o1)c1ccc(F)cc1)NC1CCCC1	18.6	/	-0.26	i	80.5	87.5
CCOC(=O)C1(Cc2ccccc2Cl)CCN(C(=O)CCn2ccnc2C)CC1	99.7*	-57.1	-0.7	i	/	/
COc1ccc(NC(=S)N(CCCN2CCCC2)Cc2cccs2)cc1	79.9*	-21.9	0.4	i	100.4	93.2
O=C(O)Cc1ccc(NC(=O)C(c2ccccc2)c2ccccc2)cc1	-5.7	/	0	i	/	/
CCOC(=O)c1[nH]ncc1CN1CCCC(C(=O)c2cccc(OC(C)C)c2)C1 (centres undefined)	3.5	/	-0.12	i	/	/
CC(=O)c1cccc(NC(=O)COC(=O)[C@@H](NC(=O)OCc2ccccc2)C(C)C)c1	-5.6	/	1.21	i	105.4	96.4
CC1(C)C(N(O)C(=O)Nc2ccc(Cl)cc2)N(c2ccc(Cl)cc2)C(=O)N1CC(=O)NN (centres undefined)	100.3*	0.0	/	i	68.7	69.8
C=C(C)[C@@H]1CC=C(CN2CCC(CCOC)(C(=O)OCC)CC2)CC1	78.6*	-250.0	0.87	i	/	/
CCCS(=O)(=O)N1CCC(C(=O)NCCc2ccccc2)CC1	-3.5	/	-0.26	i	94.7	94.9
CCOc1ccc(OCC)c(-c2c(=O)n(OCc3ccccc3C(=O)OC)c3ccccc3[n+]2[O-])c1	78.9*	-70.0	-1.24	i	82.8	85.0
c1ccc(OCCn2c(-c3ccco3)nc3ccccc32)cc1	7.8	-77.4	/	i	81.1	70.8
CCOc1ccc(/C=C/C(=O)c2ccccc2)cc1OC	99.4*	18.9	0	i	7.4	8.8
COc1ccc(NC(=O)CN(c2cccc(C(F)(F)F)c2)S(C)(=O)=O)cc1OC	5.8	-7.0	/	i	105.8	100.9
COc1ccc(-c2cc(-c3cc(C)ccc3O)[nH]n2)cc1	23.9	/	/	i	/	/
CSCCC(NS(=O)(=O)c1ccc(Cl)cc1)C(=O)OCC(=O)NC1CC1 (centres undefined)	-1.7	2.6	-1.17	i	91.5	90.7
O=C(CNC(=O)c1ccc(S(=O)(=O)N2CCCC2)cc1)N/N=C/c1ccco1	19.9	18.8	-0.36	i	/	/
Cc1ccn2cc(-c3ccc(NC(=O)c4ccco4)cc3)nc2c1	67.7*	13.8	0	i	76.0	70.7
COc1ccc(CCN=C(N)Nc2nc(C)cc(C)n2)cc1	95.2*	/	-2.31	i	/	/
CCC(=O)Nc1cccc(C(=O)/C=C/c2ccccc2)c1	100.5*	/	-0.02	i	1.4*	1.6*
O=C(Nc1ccccc1)c1ccc(F)c(S(=O)(=O)N2CCOCC2)c1	-5.9	-31.2	0.03	i	93.7	79.8
Cc1noc(NS(=O)(=O)c2ccc(N/C=C/C(=O)c3ccc(F)cc3)cc2)c1C	-8.2	21.4	0.5	i	/	/
CCOC(=O)N1CCN(S(=O)(=O)c2ccc(C(=O)Nc3ccc4c(c3)C(=O)NC4=O)cc2)CC1	55.6*	24.0	0.72	i	96.7	92.4

Source: PubChem BioAssay
